Assay outcomes deposited in PubChem by several laboratories.
The list is not random: actives were taken first. Their share in the collection is about 4.1%.
CHT PAM – CHT positive allosteric modulators, primary screen, cell-based, membrane potential dye, choline EC20; High affinity choline transporter 1 (Homo sapiens), Q9GZV3; CHT-expressing cells; active compounds read high; LV-AA mutant CHT in HEK293 cells; B-score at 10 µM; hit rate 0.49% among 310,000; AID 488977, 2010;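 active = initial fluorescence not abnormally high and integrated response B-score, plate-corrected, over 3 SD above library mean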
Target sequence (Q9GZV3 whole entry, looked up): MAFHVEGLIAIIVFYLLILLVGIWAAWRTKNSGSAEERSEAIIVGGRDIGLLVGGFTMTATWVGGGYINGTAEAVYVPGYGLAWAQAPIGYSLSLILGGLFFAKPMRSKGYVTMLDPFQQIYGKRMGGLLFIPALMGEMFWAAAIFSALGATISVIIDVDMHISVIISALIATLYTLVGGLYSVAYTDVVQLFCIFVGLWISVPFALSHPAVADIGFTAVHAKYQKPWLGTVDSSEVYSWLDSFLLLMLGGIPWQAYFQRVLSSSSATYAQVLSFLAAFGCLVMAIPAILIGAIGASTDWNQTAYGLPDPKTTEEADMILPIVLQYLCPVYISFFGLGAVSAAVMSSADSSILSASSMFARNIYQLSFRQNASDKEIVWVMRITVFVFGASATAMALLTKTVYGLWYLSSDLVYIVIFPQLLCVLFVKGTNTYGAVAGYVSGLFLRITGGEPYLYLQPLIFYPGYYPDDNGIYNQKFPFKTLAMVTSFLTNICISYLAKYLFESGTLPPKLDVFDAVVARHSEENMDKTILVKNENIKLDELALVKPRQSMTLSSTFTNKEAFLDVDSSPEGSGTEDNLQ
MEKK2 WT-MEK5 – modulators of MEK5 binding to wildtype MEKK2, primary screen, biochemical, multiplex bead flow cytometry, Alexa488-MEK5; Alexa488-MEK5 binding to MEKK2 WT; actives lie on both sides; AID 1531, 2009; Mitogen-activated protein kinase kinase kinase 2 (Homo sapiens), Q9Y2U5; hit rate 1.1% among 290,000; binding response (% of control), % at 10 µM; in the data active = binding response below about 67% or above about 130%
CHT block – inhibitors of human choline transporter CHT; B-score at 10 µM; hit rate 0.86% among 310,000; CHT-expressing cells, membrane potential dye, choline response; active compounds read low; High affinity choline transporter 1 (Homo sapiens), Q9GZV3; AID 488975, 2010;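 active = B-score over 3 SD under the library average, and starting fluorescence ratio not unusually high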;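 note: choline stimulus applied at its EC90 after an EC20 pre-addition; B-score computed on integrated fluorescence ratio after choline addition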
MEKK3 PB1 HTS – modulators of MEKK3-MEK5 PB1 binding, primary screen, biochemical, wildtype MEKK3, multiplex bead flow cytometry, Alexa488-MEK5. Mitogen-activated protein kinase kinase kinase 3 (Homo sapiens), Q99759. bead-based flow cytometry, Alexa488-MEK5 binding to MEKK3; actives lie on both sides; 0 = blocked by unlabeled MEK5, 100 = vehicle. binding response (% of control), % at 10 µM. hit rate 1.4% among 290,000. AID 1529, 2009;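 active = binding response more than 3 SD above or below the average of its plate-row segment, actives on both sides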;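 note: Alexa488 bead fluorescence after subtracting the streptavidin-only scavenger bead signal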
SUMO Mot1 rescue – yeast Mot1-301 growth rescue at high temperature, primary screen, SUMOylation pathway inhibitor project, S. cerevisiae, ATP luminescence, 38.5C. S. cerevisiae Mot1-301 growth rescue; percent above DMSO median, 100 means doubled. growth rescue, % at 18.8 µM. hit rate 1% among 320,000. AID 2716, 2010;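 active = every valid replicate shows activation above 250% relative to neutral control wells; inactive = the rest, any valid replicate at or below 250%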;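 note: OY570 slx delta 5 strain wells were the positive control but not used for scaling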
MEKK2mut PB1 HTS – MEK5 binding signal on mutant MEKK2 PB1, primary screen, biochemical, multiplex bead flow cytometry, Alexa488-MEK5; Alexa488-MEK5 binding to MEKK2 mutant; percent response, % at 10 µM; hit rate 0.35% among 290,000; AID 1530, 2009; in the data active = percent response above about 24%, passing the limit was not always enough
MEKK2wt confirm – modulators of MEK5 binding to wildtype MEKK2, confirmation, biochemical, single concentration, multiplex bead flow cytometry; shares compounds with MEKK3 PB1 HTS; Alexa488-MEK5 binding to MEKK2 WT; actives lie on both sides; binding response (% of control), % at 10 µM; hit rate 2.4% among 5,900; in the data active = binding response below about 16% or above about 210%; inactive = in between
MEKK2mut-MEK5 – mutant MEKK2 PB1-MEK5 binding signal retest – biochemical, single concentration, multiplex bead flow cytometry, confirmation; shares compounds with MEKK3 PB1 HTS; Alexa488-MEK5 binding to MEKK2 mutant; percent response, % at 10 µM; hit rate 2% among 5,900; AID 1893, 2009; in the data active = percent response mostly above about 71%, no sharp cut-off; inactive = mostly below about 38%;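 note: higher means compound restores mutant binding toward wildtype level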
MEKK3 confirm – MEKK3 wild-type PB1 binding to MEK5, inhibitors, confirmation, biochemical, bead multiplex flow cytometry, single concentration, wildtype. hit rate 1.8% among 5,900. shares compounds with MEKK3 PB1 HTS. binding response (% of control), % at 10 µM. Alexa488-MEK5 binding to MEKK3; active compounds read low;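 active = binding response below 72% of control, or above a set upper limit, though filed actives all read lower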;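 note: 100% = DMSO only wells and 0% = binding blocked by excess unlabeled MEK5; lower values mean stronger disruption of MEK5 binding to MEKK3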
Numbers without * were called inactive; i = inactive; . = no result given; ! = repeats disagree; [ ] = another dose, or the depositor's remark.

SMILES | CHT PAM | MEKK2 WT-MEK5 | CHT block | MEKK3 PB1 HTS | SUMO Mot1 rescue | MEKK2mut PB1 HTS | MEKK2wt confirm | MEKK2mut-MEK5 | MEKK3 confirm
CC(Sc1nnc(-c2ccncc2)n1C)C(=O)Nc1ccc(N2CCOCC2)cc1 (stereo not drawn) | . | . | . | . | 7 | . | . | . | .
Cc1ccc(S(=O)(=O)N2C=CC(C(F)(F)F)=NCC2)cc1 | i | 1.0*[inhibitor] | i | 1.0*[inhibitor] | 335 | -21 | 97 | -6 | 97
N#CC1=C(S)N(c2ccccc2)C(c2ccc(-c3cccc(Cl)c3)o2)NC1=O (stereo not drawn) | i | 101 | i | 130* | -17 | 0 | 95 | -7 | 100
CCN(CC)CCN(C(=O)c1ccc2c(c1)CCCC2)c1nc2cc(OC)c(OC)cc2s1 | i | 119 | i | 103 | -20 | 14 | . | . | .
Cn1nc(-c2ccccc2)cc1NC(=O)CCCC(=O)O | i | 100 | i | 94 | 1 | -7 | . | . | .
C/C(=C\c1ccccc1)CN1CCC(C(=O)N2CCCCC2)CC1 | i | 109 | i | 138* | -20 | 3 | 104 | 4 | 102
CCN(C(=O)Cn1cnc2cc([N+](=O)[O-])ccc2c1=O)C1CCS(=O)(=O)C1 (stereo not drawn) | i | 96 | i | 97 | -31 | -4 | . | . | .
c1ccc(CSc2nnc3ccc(-c4cccs4)nn23)nc1 | i | 92 | i | 105 | 4 | 197* | 98 | 1 | 102
O=C(c1c[nH]c(C(=O)C(Cl)(Cl)Cl)c1)c1ccc(F)cc1Cl | i | -2.0*[inhibitor] | i | 1.0*[inhibitor] | 149 | -23 | 104 | 3 | 107
CCc1ccc2c(c1)c1nnc(NN)nc1n2CC | i | 118 | i | 164* | 12 | 2 | 94 | -2 | 93
COc1ccc(C2(O)CCN(CC(=O)Nc3nc(-c4ccccc4)cs3)CC2)cc1 | i | 111 | i | 103 | 0 | 0 | . | . | .
O=C(C[n+]1ccccc1)Nc1c(Cl)cc(Cl)cc1Cl | i | 86 | i | 86 | -8 | -14 | . | . | .
CC(NC(=O)c1ccccc1NC(=O)CN1CCc2ccccc2C1)c1ccccc1 (stereo not drawn) | i | 96 | i | 100 | -22 | -5 | . | . | .
CCc1ccccc1NC(=O)CSc1nc2n[nH]c(C)c2c(=N)n1-c1cccc(OC)c1 | i | 140* | i | 114 | -3 | 19 | 109 | 1 | 101
CC(=O)c1ccc(N2CCc3ccccc3C2)c([N+](=O)[O-])c1 | i | 73 | i | 72*[inhibitor] | 24 | -12 | 85 | -9 | 84
COc1ccc(C2CC2/C(C)=N/OC(=O)c2ccc(F)cc2)cc1 (stereo not drawn) | i | 125 | i | 141* | 24 | 4 | 108 | 9 | 109
O=C(CSCC(=O)NC1CCCC1)Nc1ccccc1 | i | 106 | i | 128* | -11 | 1 | 97 | -3 | 100
CCCn1c(SCC(=O)Nc2sc(C)c(C)c2C#N)nnc1C(C)C | i | 116 | i | 124* | -7 | 6 | 104 | 5 | 105
O=C(c1ccc2c(c1)OCO2)C1CCCN(Cc2ccc(OC(F)F)cc2)C1 (stereo not drawn) | i | 108 | i | 101 | 37 | 4 | . | . | .
Cc1ccc(C(=O)c2coc3cc([N+](=O)[O-])c(O)c([N+](=O)[O-])c23)cc1 | i | 95 | i | 95 | 46 | -1 | . | . | .
COc1ccc(C2CC(c3cccs3)=NN2S(C)(=O)=O)cc1OC (stereo not drawn) | i | . | i | 80 | -14 | 70* | 100 | 5 | 99
CCN1/C(=C/c2ccc3cc(C)cc(C)c3[n+]2CC)Sc2cc(C)ccc21 | . | 25* | . | 34*[inhibitor] | . | 13 | 19 | -37 | 54*
CCn1c(=O)cc(C(F)(F)F)[nH]c1=S | i | 105 | i | 101 | 10 | 2 | . | . | .
COc1ccc(-c2cnnc(N/N=C/c3ccc(O)cc3)n2)cc1 | i | 117 | i | 128* | 36 | 0 | 102 | 3 | 100
CCc1ccc2nc(N(CCCN(C)C)C(=O)c3ccc(S(=O)(=O)N4CCc5ccccc5C4)cc3)sc2c1 | i | 176* | i | 106 | 1 | 28* | 197 | 60 | 96
SMILES | CHT PAM | MEKK2 WT-MEK5 | CHT block | MEKK3 PB1 HTS | SUMO Mot1 rescue | MEKK2mut PB1 HTS | MEKK2wt confirm | MEKK2mut-MEK5 | MEKK3 confirm
O=C(N/N=C/c1ccc(OCc2ccccc2)cc1)c1cc[n+](Cc2ccccc2)cc1 | i | 153* | i | 97 | 3 | 21 | 160 | 26 | 109
Cc1ccc2cc3cc(C(=O)N4CCN(Cc5ccccc5)CC4)sc3nc2c1 | i | 97 | i | 96 | 151 | -8 | . | . | .
CN(C(=O)c1cc(S(=O)(=O)N2CCOCC2)cs1)c1ccccc1 | i | 97 | i | 98 | 6 | 3 | . | . | .
COc1ccc(OCCn2c(=N)n(CCO)c3ccccc32)cc1 | i | 107 | i | 107 | 1 | 10 | . | . | .
Cc1ccc(CS(=O)Cc2ccc(C(=O)NCc3ccc4c(c3)OCO4)o2)cc1 (stereo not drawn) | i | 97 | i | 95 | -2 | -3 | . | . | .
COCCCNCCCOc1ccc(C(C)(C)c2ccccc2)cc1 | i | 99 | i | 94 | 7 | -1 | . | . | .
COc1ccccc1CNC(=O)CN(c1cccc([N+](=O)[O-])c1)S(C)(=O)=O | i | -2.0*[inhibitor] | i | 1.0*[inhibitor] | 8 | -22 | 96 | -11 | 97
CCn1c(=O)cc(OCC(=O)NCCCN2CCCC2=O)c2ccccc21 | i | 101 | i | 102 | 15 | -1 | . | . | .
COc1ccc(-c2c(-c3ccccc3)c(C(=O)C(=O)NCCCN(C)C)n3ccc4cc(OC)c(OC)cc4c23)cc1OC | i | 140* | i | 107 | 216 | 13 | 150 | 45 | 114
Nc1nc(NCC2CCCO2)nc(Nc2ccc(F)cc2)c1[N+](=O)[O-] (stereo not drawn) | i | 117 | i | 199* | -10 | 2 | 105 | 1 | 103
Cc1ccccc1S(=O)(=O)c1cc(C#N)c(=O)[nH]c1N | i | 74 | i | 69*[inhibitor] | 11 | -13 | 102 | -1 | 101
